Test results reported in publication PMC5540273 (PLoS ONE, 2017).

Legend:
Conditions in all cases: concentration: 1 μM, replicates: in singlicate; n = 1
HASPIN = test system: T1, HASPIN
T1 construct: gene GSG2

HCK = test system: HCK
HIPK1 = test system: HIPK1
HIPK2 = test system: HIPK2
HIPK3 = test system: HIPK3
HIPK4 = test system: HIPK4
HPK1 = test system: HPK1
HUNK = test system: HUNK
ICK = test system: ICK
IGF1R = test system: IGF1R
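Further: KINOMEscan kinase panel screen.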

Row | Compound | %Inh (HASPIN) | %Inh (HCK) | %Inh (HIPK1) | %Inh (HIPK2) | %Inh (HIPK3) | %Inh (HIPK4) | %Inh (HPK1) | %Inh (HUNK) | %Inh (ICK) | %Inh (IGF1R)
1 | CN(C)Cc1ccc(-c2ccc3c(Nc4ccc(Oc5ccccn5)cc4)ccnc3c2)o1 [GW567148] | 26% | 93.8% | 0% | 0% | 1% | 0% | 0% | 0% | 0% | 0%
2 | Cc1occc1-c1ncc(OC[C@@H](N)Cc2c[nH]c3ccccc23)cc1-c1ccc2[nH]nc(C)c2c1.O=C(O)C(F)(F)F [GSK682037] | 65% | 0% | 0% | 0% | 7% | 35% | 90% | 79% | 0% | 7%
3 | Cc1ccc(F)c(C(=O)Nc2cccc(-c3nn4ccccc4c3-c3ccnc(Nc4cccc(F)c4)n3)c2)c1F [GSK361061] | 1% | 94.4% | 0% | 0% | 14% | 57% | 21% | 11% | 0% | 41%
4 | O=C(Nc1cccc(-c2nn3ncccc3c2-c2ccnc(Nc3ccccc3)n2)c1)c1c(F)cccc1F [GSK198271] | 0% | 99.3% | 0% | 0% | 9% | 28% | 43% | 3% | 0% | 24%
5 | CNC(=O)c1ccccc1Nc1nc(Nc2ccc(N3CCOCC3)cc2)ncc1Cl.Cl [GSK1576028] | 80% | 99.6% | 99.4% | 99.3% | 99% | 99.3% | 98.8% | 0% | 57% | 96.6%
6 | CCCCc1nn2ncccc2c1-c1ccnc(Nc2ccc(N3CCN(C)CC3)cc2)n1 [GW684941] | 25% | 73% | 24% | 0% | 32% | 71% | 61% | 0% | 17% | 16%
7 | Cc1cccc(Nc2nc(N[C@H]3CCNC3)ncc2C(N)=O)c1.Cl [GSK2197149] | 54% | 82% | 21% | 8% | 30% | 0% | 88% | 0% | 0% | 2%
8 | Cn1cc(-c2[nH]c3cc(NC(=O)[C@H](N)C4CCCCC4)cc4c3c2C=NNC4=O)cn1 | 52% | 96.9% | 88% | 80% | 80% | 89% | 65% | 0% | 0% | 0%
9 | Cl.c1ccc(-c2ccc3c(Nc4ccc5[nH]ccc5c4)ccnc3c2)nc1 [GW440138] | 23% | 19% | 0% | 0% | 0% | 0% | 10% | 0% | 0% | 40%
10 | COc1cccc(C(=O)Nc2cccc(Oc3ccc4nc(NC(=O)C5CC5)cn4n3)c2)c1 | 0% | 98.1% | 37% | 0% | 0% | 15% | 42% | 12% | 0% | 0%
